According to publication PMC8384837, “Expanding the binding specificity for RNA recognition by a PUF domain”:

Legend:
Test in all cases: yeast three-hybrid, YBZ-1, SC-Leu-His + 0.5 mM 3-AT, 4 days
Details in all cases: tags: N-Gal4 AD-HA kept; label: inside an RPR1-promoter hybrid RNA with tandem MS2 sites; ssRNA
PUM1 PUF domain R3-VWS = PUM1 PUF domain R3-VWS (Homo sapiens, UniProt Q14671 828-1176, C935V;R936W;Q939S)
Method in brief: (§1)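 The interaction score is the logarithmic change in variant frequency from input to selection. It uses log2, with a pseudocount of 1 for absent variants, and frequencies came from PCR-amplified, Illumina-sequenced repeat regions. The libraries were Pumilio-1 PUF domains randomized at the three base-contacting residues per repeat, co-expressed with matching RNA elements in strain YBZ-1 (LexA–MS2 coat fusion, HIS3 reporter). Plating lasted four days on SC-Leu (input) or SC-Leu-His + 0.5 mM 3-AT (selection).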

PUM1 PUF domain R4-SPC = PUM1 PUF domain R4-SPC (Homo sapiens, UniProt Q14671 828-1176, N971S;H972P;Q975C)
Sequence of PUM1 PUF domain R4-SPC (Q14671 828-1176 N971S/H972P/Q975C): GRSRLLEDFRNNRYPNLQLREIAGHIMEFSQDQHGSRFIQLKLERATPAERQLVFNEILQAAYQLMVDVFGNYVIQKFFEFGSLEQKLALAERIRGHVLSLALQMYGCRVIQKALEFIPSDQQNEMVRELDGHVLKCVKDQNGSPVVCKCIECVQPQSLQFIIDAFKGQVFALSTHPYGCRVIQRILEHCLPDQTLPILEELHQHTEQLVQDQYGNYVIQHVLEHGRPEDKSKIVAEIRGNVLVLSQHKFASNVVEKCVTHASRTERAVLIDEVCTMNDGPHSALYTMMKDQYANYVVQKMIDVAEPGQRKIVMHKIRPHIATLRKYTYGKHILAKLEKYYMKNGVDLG
Method in brief: as §1

PUM1 PUF domain R3-IYV = PUM1 PUF domain R3-IYV (Homo sapiens, UniProt Q14671 828-1176, C935I;R936Y;Q939V)
Method in brief: as §1

PUM1 PUF domain R8-RHR = PUM1 PUF domain R8-RHR (Homo sapiens, UniProt Q14671 828-1176, N1122R;Y1123H;Q1126R)
Method in brief: as §1

PUM1 PUF domain R8-RMR = PUM1 PUF domain R8-RMR (Homo sapiens, UniProt Q14671 828-1176, N1122R;Y1123M;Q1126R)
Method in brief: as §1

PUM1 PUF domain R2-RKG = PUM1 PUF domain R2-RKG (Homo sapiens, UniProt Q14671 828-1176, N899R;Y900K;Q903G)
Sequence of PUM1 PUF domain R2-RKG (Q14671 828-1176 N899R/Y900K/Q903G): as the sequence (Q14671 828-1176 N971S/H972P/Q975C) above, with N72R, Y73K, Q76G, S144N, P145H, C148Q counted along it
Method in brief: as §1

PUM1 PUF domain R2-AWW = PUM1 PUF domain R2-AWW (Homo sapiens, UniProt Q14671 828-1176, N899A;Y900W;Q903W)
Sequence of PUM1 PUF domain R2-AWW (Q14671 828-1176 N899A/Y900W/Q903W): as the sequence (Q14671 828-1176 N971S/H972P/Q975C) above, with N72A, Y73W, Q76W, S144N, P145H, C148Q counted along it
Method in brief: as §1

PUM1 PUF domain R2-RKS = PUM1 PUF domain R2-RKS (Homo sapiens, UniProt Q14671 828-1176, N899R;Y900K;Q903S)
Sequence of PUM1 PUF domain R2-RKS (Q14671 828-1176 N899R/Y900K/Q903S): as the sequence (Q14671 828-1176 N971S/H972P/Q975C) above, with N72R, Y73K, Q76S, S144N, P145H, C148Q counted along it
Method in brief: as §1

PUM1 PUF domain R5-FNG = PUM1 PUF domain R5-FNG (Homo sapiens, UniProt Q14671 828-1176, C1007F;R1008N;Q1011G)
Sequence of PUM1 PUF domain R5-FNG (Q14671 828-1176 C1007F/R1008N/Q1011G): as the sequence (Q14671 828-1176 N971S/H972P/Q975C) above, with S144N, P145H, C148Q, C180F, R181N, Q184G counted along it
Method in brief: as §1

PUM1 PUF domain R5-GNW = PUM1 PUF domain R5-GNW (Homo sapiens, UniProt Q14671 828-1176, C1007G;R1008N;Q1011W)
Sequence of PUM1 PUF domain R5-GNW (Q14671 828-1176 C1007G/R1008N/Q1011W): as the sequence (Q14671 828-1176 N971S/H972P/Q975C) above, with S144N, P145H, C148Q, C180G, R181N, Q184W counted along it
Method in brief: as §1

PUM1 PUF domain R7-RRF = PUM1 PUF domain R7-RRF (Homo sapiens, UniProt Q14671 828-1176, S1079R;N1080R;E1083F)
Sequence of PUM1 PUF domain R7-RRF (Q14671 828-1176 S1079R/N1080R/E1083F): as the sequence (Q14671 828-1176 N971S/H972P/Q975C) above, with S144N, P145H, C148Q, S252R, N253R, E256F counted along it
Method in brief: as §1

PUM1 PUF domain R5-RFE = PUM1 PUF domain R5-RFE (Homo sapiens, UniProt Q14671 828-1176, C1007R;R1008F;Q1011E)
Method in brief: as §1

PUM1 PUF domain R1-QTK = PUM1 PUF domain R1-QTK (Homo sapiens, UniProt Q14671 828-1176, S863Q;R864T;Q867K)
Sequence of PUM1 PUF domain R1-QTK (Q14671 828-1176 S863Q/R864T/Q867K): as the sequence (Q14671 828-1176 N971S/H972P/Q975C) above, with S36Q, R37T, Q40K, S144N, P145H, C148Q counted along it
Method in brief: as §1

PUM1 PUF domain R1-RFQ = PUM1 PUF domain R1-RFQ (Homo sapiens, UniProt Q14671 828-1176, S863R;R864F)
Sequence of PUM1 PUF domain R1-RFQ (Q14671 828-1176 S863R/R864F): as the sequence (Q14671 828-1176 N971S/H972P/Q975C) above, with S36R, R37F, S144N, P145H, C148Q counted along it
Method in brief: as §1

PUM1 PUF domain R3-WYR = PUM1 PUF domain R3-WYR (Homo sapiens, UniProt Q14671 828-1176, C935W;R936Y;Q939R)
Method in brief: as §1

Sequence of PUM1 PUF domain R3-VWS (Q14671 828-1176 C935V/R936W/Q939S): as the sequence (Q14671 828-1176 N971S/H972P/Q975C) above, with C108V, R109W, Q112S, S144N, P145H, C148Q counted along it

GGCUAGAACUAGUGGAUCCCCCGGCGCCCGGCGGCUCGAGCCCGGGUAAGUGUAAAUAGUCUGCAUGCCGCCGGGCGCCAUGCCUGCAGGUCGACUCUAGAAAACAUG
binding signal (PUM1 PUF domain R3-VWS): 2.46 log2 enrichment (interaction score)
binding signal (PUM1 PUF domain R4-SPC): 3.42 log2 enrichment (interaction score)
binding signal (PUM1 PUF domain R3-IYV): 2.65 log2 enrichment (interaction score)
binding signal (PUM1 PUF domain R8-RHR): 5.61 log2 enrichment (interaction score)
binding signal (PUM1 PUF domain R8-RMR): 1.55 log2 enrichment (interaction score)

GGCUAGAACUAGUGGAUCCCCCGGCGCCCGGCGGCUCGAGCCCGGGUAAGUGUAAAGAGUCUGCAUGCCGCCGGGCGCCAUGCCUGCAGGUCGACUCUAGAAAACAUG
binding signal (PUM1 PUF domain R2-RKG): 4.62 log2 enrichment (interaction score)
binding signal (PUM1 PUF domain R2-AWW): 0.42 log2 enrichment (interaction score)
binding signal (PUM1 PUF domain R2-RKS): 4.33 log2 enrichment (interaction score)

GGCUAGAACUAGUGGAUCCCCCGGCGCCCGGCGGCUCGAGCCCGGGUAAGUGUAUAUAGUCUGCAUGCCGCCGGGCGCCAUGCCUGCAGGUCGACUCUAGAAAACAUG
binding signal (PUM1 PUF domain R4-SPC): 2.92 log2 enrichment (interaction score)

GGCUAGAACUAGUGGAUCCCCCGGCGCCCGGCGGCUCGAGCCCGGGUAAGUGUUAAUAGUCUGCAUGCCGCCGGGCGCCAUGCCUGCAGGUCGACUCUAGAAAACAUG
binding signal (PUM1 PUF domain R5-FNG): 3.1 log2 enrichment (interaction score)
binding signal (PUM1 PUF domain R5-GNW): 3.72 log2 enrichment (interaction score)

GGCUAGAACUAGUGGAUCCCCCGGCGCCCGGCGGCUCGAGCCCGGGUAAGUCUAAAUAGUCUGCAUGCCGCCGGGCGCCAUGCCUGCAGGUCGACUCUAGAAAACAUG
binding signal (PUM1 PUF domain R7-RRF): 3.82 log2 enrichment (interaction score)

GGCUAGAACUAGUGGAUCCCCCGGCGCCCGGCGGCUCGAGCCCGGGUAAGUUUAAAUAGUCUGCAUGCCGCCGGGCGCCAUGCCUGCAGGUCGACUCUAGAAAACAUG
binding signal (PUM1 PUF domain R7-RRF): 4.42 log2 enrichment (interaction score)

GGCUAGAACUAGUGGAUCCCCCGGCGCCCGGCGGCUCGAGCCCGGGUAAGUGUAAAAAGUCUGCAUGCCGCCGGGCGCCAUGCCUGCAGGUCGACUCUAGAAAACAUG
binding signal (PUM1 PUF domain R2-AWW): 7.76 log2 enrichment (interaction score)

GGCUAGAACUAGUGGAUCCCCCGGCGCCCGGCGGCUCGAGCCCGGGUAAGUGUCAAUAGUCUGCAUGCCGCCGGGCGCCAUGCCUGCAGGUCGACUCUAGAAAACAUG
binding signal (PUM1 PUF domain R5-RFE): 4.53 log2 enrichment (interaction score)

GGCUAGAACUAGUGGAUCCCCCGGCGCCCGGCGGCUCGAGCCCGGGUAAGUGUAAAUCGUCUGCAUGCCGCCGGGCGCCAUGCCUGCAGGUCGACUCUAGAAAACAUG
binding signal (PUM1 PUF domain R1-QTK): 2.31 log2 enrichment (interaction score)
binding signal (PUM1 PUF domain R1-RFQ): 5.82 log2 enrichment (interaction score)

GGCUAGAACUAGUGGAUCCCCCGGCGCCCGGCGGCUCGAGCCCGGGUAAGUGUAAGUAGUCUGCAUGCCGCCGGGCGCCAUGCCUGCAGGUCGACUCUAGAAAACAUG
binding signal (PUM1 PUF domain R3-IYV): 4.55 log2 enrichment (interaction score)
binding signal (PUM1 PUF domain R3-WYR): 2.45 log2 enrichment (interaction score)

GGCUAGAACUAGUGGAUCCCCCGGCGCCCGGCGGCUCGAGCCCGGGUAAGUGUAAUUAGUCUGCAUGCCGCCGGGCGCCAUGCCUGCAGGUCGACUCUAGAAAACAUG
binding signal (PUM1 PUF domain R3-WYR): 2.58 log2 enrichment (interaction score)

GGCUAGAACUAGUGGAUCCCCCGGCGCCCGGCGGCUCGAGCCCGGGUAAGCGUAAAUAGUCUGCAUGCCGCCGGGCGCCAUGCCUGCAGGUCGACUCUAGAAAACAUG
binding signal (PUM1 PUF domain R8-RHR): 6.54 log2 enrichment (interaction score)
binding signal (PUM1 PUF domain R8-RMR): 3.05 log2 enrichment (interaction score)

GGCUAGAACUAGUGGAUCCCCCGGCGCCCGGCGGCUCGAGCCCGGGUAAGUGUAAACAGUCUGCAUGCCGCCGGGCGCCAUGCCUGCAGGUCGACUCUAGAAAACAUG
binding signal (PUM1 PUF domain R2-RKS): 0.34 log2 enrichment (interaction score)
